Screening data: PubChem, National Center for Advancing Translational Sciences (NCATS)
BAZ2B inh: inhibitors of human BAZ2B bromodomain; Q9UIF8; AlphaScreen BAZ2B-H3K14Ac peptide displacement; Potency, µM (top dose mostly 114 µM), inactives show at the top dose activity change, negative = inhibition, most hits filed as inhibitors; hit rate 4.4% among 360,000; AID 504333; further: potency means the concentration at half of the fitted maximal effect; on the % scale 0 is the no-effect control and ±100 the full control effect; nearly all actives have a fitted effect of over 60% in size
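Protein-peptide AlphaScreen: BAZ2B 50 nM, b-H3K14Ac 50 nM, 1x PBS pH 7.4 + 0.01% Tween-20. Preincubation 30 min RT; cpd 30 min RT (top 110 uM); beads 20 min RT, light-protected.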
HP1b binding inh: inhibitors of HP1-beta chromodomain binding to methylated histone tails. AlphaScreen HP1-beta / biotin-H3K9me3 peptide binding. Potency, µM (top dose mostly 114 µM), for inactives: at the highest dose activity change, negative = inhibition, actives largely listed as inhibitors. hit rate 0.56% among 390,000. AID 540317; further: potency means the concentration at half of the fitted maximal effect; nearly all actives have a fitted effect of over 70% in size
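HP1-beta protein (50 nM final) preincubated 30 min at room temperature with biotinylated H3(1-18)K9me3 peptide (50 nM) in PBS pH 7.4, 0.01% Tween-20, then compound added for 30 min. AlphaScreen streptavidin donor/nickel chelate acceptor beads (10 ug/mL final), 30 min dark, luminescence read.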
G9a inh: blocks human histone lysine methyltransferase G9a; Potency, µM (doses to about 102 µM), without a hit: top-dose activity, negative = inhibition, usual class: inhibitors; G9a H3K9 monomethylation, AlphaScreen, 2 h; hit rate 8.8% among 350,000; AID 504332; further: potency means the concentration at half of the fitted maximal effect; on the % scale 0 is the no-effect control and ±100 the full control effect; nearly all actives have a fitted effect of over 75% in size
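G9a (20 nM) was preincubated 15 min with compound, then reacted 2 h at room temperature with 500 nM biotin-H3K9 peptide and 20 µM SAM. Monomethyl-H3K9 detected by AlphaScreen using anti-H3K9me1 antibody.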
JMJD2A Tudor inh: JMJD2A Tudor domain (human) inhibition; AlphaScreen JMJD2A-Tudor / H3K4me3 peptide binding; Potency, µM (series often up to 114 µM), for inactives: at the highest dose activity change, negative = inhibition, actives largely listed as inhibitors; hit rate 4.4% among 390,000; AID 504339; further: potency means the concentration at half of the fitted maximal effect; on the % scale 0 is the no-effect control and ±100 the full control effect; nearly all actives have a fitted effect of over 50% in size
Six1-Eya2 blk: Six1/Eya2 interaction inhibition | Q15475+O00167 | AlphaScreen GST-Six1/His-Eya2 binding, biochemical; stronger effect = lower value | activity change, % (no concentration beside the values) | hit rate 0.56% among 360,000; in the data active means activity change below about -65%; inconclusive means mostly about -30% to -63%; further: on the % scale 0 is the no-effect control and ±100 the full control effect
Target sequence (O00167 whole entry, looked up): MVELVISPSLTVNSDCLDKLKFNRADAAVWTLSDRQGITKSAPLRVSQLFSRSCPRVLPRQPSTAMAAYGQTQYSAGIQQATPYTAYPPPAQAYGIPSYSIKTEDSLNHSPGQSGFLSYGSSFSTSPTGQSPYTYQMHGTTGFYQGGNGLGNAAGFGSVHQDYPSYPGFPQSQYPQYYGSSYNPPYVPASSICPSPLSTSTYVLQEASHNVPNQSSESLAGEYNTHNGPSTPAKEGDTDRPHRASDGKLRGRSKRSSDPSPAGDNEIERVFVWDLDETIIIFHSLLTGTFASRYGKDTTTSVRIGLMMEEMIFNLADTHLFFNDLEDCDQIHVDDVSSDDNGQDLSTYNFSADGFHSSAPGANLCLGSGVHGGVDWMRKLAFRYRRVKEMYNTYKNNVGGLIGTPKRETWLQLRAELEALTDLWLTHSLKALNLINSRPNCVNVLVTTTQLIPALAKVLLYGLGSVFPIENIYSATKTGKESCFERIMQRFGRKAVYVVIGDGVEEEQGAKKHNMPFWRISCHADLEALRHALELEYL
Target sequence (Q15475 whole entry, looked up): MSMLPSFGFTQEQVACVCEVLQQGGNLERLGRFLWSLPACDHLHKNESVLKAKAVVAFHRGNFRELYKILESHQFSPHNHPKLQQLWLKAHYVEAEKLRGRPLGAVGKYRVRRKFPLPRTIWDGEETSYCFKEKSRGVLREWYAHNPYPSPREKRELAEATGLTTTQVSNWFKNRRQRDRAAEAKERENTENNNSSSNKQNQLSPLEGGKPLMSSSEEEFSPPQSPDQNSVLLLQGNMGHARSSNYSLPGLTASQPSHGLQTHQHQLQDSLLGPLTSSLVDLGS
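Homogeneous AlphaScreen proximity assay pairing GST-Six1 with His-tagged Eya2 (added as 5X mix: 250 nM and 500 nM) in 50 mM Tris pH 8.0, 300 mM NaCl, 1 mM TCEP. Glutathione donor and nickel acceptor beads; 1 h, 37 °C, dark.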
CtBP-E1A inh: CtBP/E1A binding inhibition; AlphaScreen GST-E1A/His-CtBP binding, 1536-well; stronger effect = lower value; activity change, % (concentration not given with the values); hit rate 0.49% among 340,000; in the data active means activity change below about -65%; inconclusive means mostly about -30% to -63%; further: on the % scale 0 is the no-effect control and ±100 the full control effect
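Protein mix (5X: 125 nM each GST-E1A, His-CtBP) was incubated with pinned compound 2 h at 37 deg C in dark, in 50 mM Tris pH 8.0 buffer with 300 mM NaCl. Glutathione donor and nickel acceptor beads followed; AlphaScreen signal read after 1 h.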
* marks the source's active call; other numbers are inactive results; u = inconclusive; x = not tested or not shown; ! = repeats disagree; [ ] = remark or other dose. The list is not random: actives were taken first. Their share in the collection is about 10%. Unless noted, the call rests on the fitted dose curve; in most records, active means well fitted inhibition curve with a large enough effect; inconclusive means small, poorly fitted or top-dose-only effect; inactive means no such curve, though single readings can be large or run the other way.

SMILES	BAZ2B inh	HP1b binding inh	G9a inh	JMJD2A Tudor inh	Six1-Eya2 blk	CtBP-E1A inh
CCCCc1c(O)nc(SCCC(=O)O)[nH]c1=O	5%	x	24%[12.7 µM]	x	x	x
CCOc1ccc(-n2c(CCc3ccccc3)n[nH]c2=S)cc1	-15%	5%	u	16µM*	-18	-12
Cn1cccc1C(=O)Nc1nc(-c2ccccn2)cs1	18µM*	u	x	56µM*	-86*	-89*
CCN(Cc1ccccc1)C(=O)C1CCN(CC2CC=CCC2)CC1 (configuration not stated)	u	u	7.9µM*	3.2µM*	-3	-4
CC(=O)N1CCN(c2ccc(S(=O)(=O)N3CCOCC3)cc2[N+](=O)[O-])CC1	x	18%[57 µM]	x	-14%	5	2
C#CCOCCOCCOCCNc1nc(N2CCN(C(=O)[C@H](CCCCN)n3cc(CN)nn3)CC2)nc(N2CCN(C(=O)[C@H](CCCN=C(N)N)n3cc(C(N)[C@H](C)CC)nn3)CC2)n1 (some centres not stated)	x	18%	x	79µM*	-5	-17
Cc1cc(Br)ccc1NC(=O)C1C2CCC(O2)C1C(=O)O (configuration not stated)	-1%	64%	32µM*	-5%	3	5
CC(C)C(=O)Nc1sc2c(c1C(N)=O)CCN(Cc1ccccc1)C2	4%	18%	71µM*	-17%	1	2
Cc1nn(-c2ccccc2)c(Cl)c1/C=N/NS(=O)(=O)c1ccc(Br)cc1	-12%	11%	-22%	-28%	-12	-10
Cc1ccc(-n2c(-c3cn(C)nc3C)n[nH]c2=S)cc1	-20%	x	u	x	x	x
Cc1cnc(C)c(Nc2nc(C(N)c3ccccc3)cs2)n1 (configuration not stated)	x	x	x	x	u	-66*
Cc1cc(C)c2c(N)c(C(=O)N3CCN(c4ncccn4)CC3)sc2n1	-2%	46%	u	40µM*	6	-1
C(=N/Nc1nccs1)/c1cccnc1	x	28%	-37%	-27%	-1	0
O=S(=O)(/N=C/c1ccccc1O)c1cccs1	1%	43%	27%	-13%	2	1
COc1ccc(N2CCn3c2nc2c3c(=O)n(CCc3ccccc3)c(=O)n2C)cc1	-1%	x	7%	x	x	x
CCOc1ccc(NC(=O)CSc2cn(CC(=O)N3CCOCC3)c3ccccc23)cc1	-16%	55%	-29%[59 µM]	-11%	x	x
O=[N+]([O-])c1ccc(C(O)CN2CCOCC2)cc1 (configuration not stated)	-3%	-12%	10%	-11%	2	-5
COc1ccccc1NC(=O)N(Cc1ccco1)Cc1cc2cc(C)cc(C)c2[nH]c1=O	u	-2%	45µM*	u	-18	-8
O=C(CNCCC1=CCCCC1)Nc1ccccc1N1CCCCC1	50µM*	u	1.8µM*	5.6µM*	0	1
CN(C)CCCN(C(=O)c1ccc(S(=O)(=O)N2CCc3ccccc3C2)cc1)c1nc2ccc(F)cc2s1	-31%	-31%	40µM*	u	6	-13
Nc1ccc(N=Nc2ccc(O)cc2)c(N)n1	x	u	x	u	u	3
Cc1ccc(CNC(=O)Nc2ccc(OC(F)(F)F)cc2)n1C	u	-3%	50µM*	-35%	0	-2
CCOc1cc(-c2sc(Nc3ccccc3)n[n+]2-c2ccc(F)cc2)ccc1OC	-5%	38%	x	u	11	-9
CC(=O)Nc1ccc(OCC=C(Cl)Cl)cc1	-2%	29%	-32%	7%	5	24
Nn1c(Cc2cccc3ccccc23)nnc1SCn1nnc2ccccc2c1=O	-5%	32%	4.5µM*	-14%	-6	2
SMILES	BAZ2B inh	HP1b binding inh	G9a inh	JMJD2A Tudor inh	Six1-Eya2 blk	CtBP-E1A inh
COCc1ccc(C(=O)NCC2(N3CCCCC3)CCCCC2)cc1	79µM*	5%	u	13µM*	6	6
c1ccc2c(CSc3nnc(-c4ccncc4)o3)cccc2c1	4%	-6%	50µM*	-13%	1	3
CCOc1cccc(C(=O)N(Cc2ccc(C)o2)C2CCS(=O)(=O)C2)c1 (configuration not stated)	-21%	7%	-17%[59 µM]	-30%	x	x
CCOC(=O)C1CCN(C(=O)c2cc(COc3ccc(OC)c4ccccc34)on2)CC1	u	-18%	45µM*	-16%	-3	-13
CCOC(=O)C1(C)C=C(Nc2cccc(C(=O)O)c2)C(=O)N1c1ccccc1 (configuration not stated)	5%	66%	-2%[59 µM]	-3%	x	x
Cc1cc(C)cc(NC(=O)c2ccc([N+](=O)[O-])o2)c1	u	4%	u	u	-25	-28
CC(=O)c1cccc(-c2csc(N3CCC(C(N)=O)CC3)n2)c1	50µM*	45%	u	-19%	x	x
CC(=O)c1ccc(-c2ccc(C(=O)NCC3CCCO3)o2)cc1 (configuration not stated)	4%	34%	79µM*	-15%	-4	-29
Cc1ccc(CN(Cc2ccco2)C(=S)NCC(=O)NCc2cccnc2)cc1	u	u	13µM*	-32%	-4	-2
C/C(=N\NC(=S)NC1CCCCC1)c1ccc(O)cc1	u	u	35µM*	u	u	-15
COCc1nnc(NS(=O)(=O)c2ccc(C)cc2)s1	-9%	63%	-9%[12.7 µM]	u	6	10
CC1CCc2nc(-c3cc4ccc(O)cc4oc3=O)sc2C1 (configuration not stated)	x	29%[57 µM]	x	35%[57.1 µM]	x	x
COc1ccc(-n2c(-c3ccc(C)cc3)cc3c2CC(C)(C)CC3=O)c(OC)c1	14µM*	u	13µM*	18µM*	x	x
Cc1cc(Br)ccc1SCC(=O)OCC(=O)N1CCN(C(=O)c2ccco2)CC1	u	10%	45µM*	-29%	2	-4
CCc1nnc(SCC(=O)Nc2ccc(C(C)=O)cc2)nc1CC	56µM*	-1%	-6%[12.7 µM]	-16%	0	-2
